# Source: the supplement of paper PMC3334620
# In all, about 33,000 sequences were measured (“E-score (-0.5 to 0.5)”: median about -0.043, highest 2% from about 0.37 on). This excerpt belongs to a sample that is enriched for the highest values.
# Target: T1, Upc2 (UniProt Q12151)
# T1 sequence: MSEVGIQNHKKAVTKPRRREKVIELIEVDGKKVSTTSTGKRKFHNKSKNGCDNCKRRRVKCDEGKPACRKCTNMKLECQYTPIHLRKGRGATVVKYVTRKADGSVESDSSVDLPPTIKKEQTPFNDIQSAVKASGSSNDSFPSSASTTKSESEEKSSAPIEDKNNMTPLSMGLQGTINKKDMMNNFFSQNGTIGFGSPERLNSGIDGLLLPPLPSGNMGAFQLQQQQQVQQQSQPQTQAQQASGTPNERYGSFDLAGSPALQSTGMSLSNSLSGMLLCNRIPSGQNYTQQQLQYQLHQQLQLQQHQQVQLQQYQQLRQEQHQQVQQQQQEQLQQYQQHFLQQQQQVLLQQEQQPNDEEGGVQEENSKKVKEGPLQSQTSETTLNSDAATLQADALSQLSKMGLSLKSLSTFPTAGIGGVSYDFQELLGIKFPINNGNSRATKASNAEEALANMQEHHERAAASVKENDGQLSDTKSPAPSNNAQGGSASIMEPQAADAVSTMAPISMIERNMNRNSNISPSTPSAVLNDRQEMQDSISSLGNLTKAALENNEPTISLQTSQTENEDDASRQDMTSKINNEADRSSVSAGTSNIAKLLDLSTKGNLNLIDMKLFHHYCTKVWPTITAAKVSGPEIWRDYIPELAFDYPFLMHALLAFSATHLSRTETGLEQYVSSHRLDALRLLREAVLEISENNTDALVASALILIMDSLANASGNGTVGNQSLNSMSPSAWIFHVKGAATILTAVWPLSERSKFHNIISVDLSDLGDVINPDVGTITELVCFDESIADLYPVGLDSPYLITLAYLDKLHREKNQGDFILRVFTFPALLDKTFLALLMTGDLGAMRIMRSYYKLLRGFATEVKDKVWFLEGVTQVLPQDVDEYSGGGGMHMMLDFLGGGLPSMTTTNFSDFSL
# Assay: PBM E-score (8-mer binding enrichment) (E-score (-0.5 to 0.5)); higher = stronger / more preferred TF binding
# Settings: protein concentration: 200 nM; construct: GST-full length
# Experimental: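 Universal 'all 10-mer' protein binding microarrays (Agilent AMADID 015681) probed with GST-tagged S. cerevisiae TFs (full-length or DBD) made by in vitro transcription/translation (PURExpress), about 100-200 nM. Bound TF was detected with fluorescent anti-GST. Each ungapped 8-mer (which stands for itself and its reverse complement) is scored by the PBM enrichment score (E-score), a modified Wilcoxon-Mann-Whitney statistic from -0.5 to +0.5, computed with the Universal PBM Analysis Suite. Scale: above 0.35 generally sequence-specific binding.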
row,Sequence,PBM E-score
1,AGATAAAG,-0.0496
2,AAAAGCTG,0.0411
3,AGTATAGC,0.128
4,GAACTGGC,-0.158
5,AATACGAA,0.424
6,AAACGTAC,0.33
7,ACTACCAG,-0.0238
8,CCTTGGAC,-0.0581
9,GAAACGAA,0.41
10,CTACGGTA,0.122
11,ATAACGTG,0.0885
12,GTCGCTGA,-0.0513
13,GGTTCGAA,0.0921
14,AGGTGCTG,-0.387
15,ACTAGAGC,-0.0879
16,CATTAGCG,0.197
17,GGGTTCAA,-0.157
18,ACCGAACT,0.0158
19,CTACGACA,0.311
20,CGGTCGTC,0.0119
21,CTGCAGAC,-0.0383
22,CAACCTCA,-0.0655
23,AGATCGTG,0.0463
24,CATCACGG,0.0314
25,GGCCGTAA,0.255

row,Sequence,PBM E-score
1,GCGAACGA,0.418
2,GATTCACC,-0.129
3,CTGTCGTA,0.447
4,GGGGGCGA,-0.119
5,CGTGCATA,-0.0557
6,ATGTACTG,-0.177
7,ATCTACGA,0.313
8,CTCTCGTA,0.453
9,AGGTATAT,-0.0562
10,ACCCTCGC,0.0921
11,AAGGTGGC,-0.0337
12,AGAACGTC,-0.066
13,GGGTTTAC,0.144
14,AGGAGCCG,-0.224
15,ACCGCTAC,0.14
16,GCACGTAC,0.227
17,ACGACGGC,0.333
18,ACCGAAGG,0.0458
19,ACGAAACA,0.339
20,ATTACGAG,0.378
21,CGCCGTAG,0.0712
22,TCGTAAGA,0.399
23,ACCGTTTA,0.458
24,GAACGGCA,0.27
25,AGTTAAGC,0.00193

row,Sequence,PBM E-score
1,TGTTTAAA,0.0234
2,ACCAAACG,0.4
3,AAAATCCT,0.0605
4,GCAAACAA,0.00753
5,AAAAAACG,0.186
6,GTCTCGGA,0.162
7,GGTCGTAA,0.421
8,CCCGTTTC,0.197
9,CGACCGTA,0.373
10,ACCCGCTG,-0.245
11,GCCTGCCA,-0.317
12,TGCACGAA,0.145
13,ATCGTATC,0.426
14,AATCGTTC,0.396
15,AAAGCATG,-0.169
16,ACCGTAGA,0.178
17,AACTCGTG,0.178
18,CTCGTAGC,0.4
19,ATTGGATG,0.03
20,CCCGTAGC,0.0891
21,ACCTATCA,-0.11
22,CATGTACA,-0.00834
23,CCTGAACC,-0.146
24,AGGTCGTA,0.451
25,GCCGTAAA,0.385

row,Sequence,PBM E-score
1,AAGAGGTC,-0.186
2,TCGAGCCA,-0.0555
3,ATGCACCA,-0.188
4,ATAAGATA,0.146
5,GGGTACAA,-0.0246
6,AAACTTTA,-0.0184
7,CGATACAA,0.0776
8,ATCTCGTC,0.123
9,AAGGCCGT,0.244
10,CAGGAACG,0.396
11,CGAATTCA,0.0713
12,AACAAGGC,-0.167
13,ACGACACC,0.374
14,GACGATGA,-0.00259
15,TCCGTAAA,0.357
16,AGTTAGCA,-0.0102
17,GAGGGCGC,-0.0991
18,AAGGTAAT,0.0547
19,AAATCTAA,-0.16
20,CGATATCG,0.244
21,CGATCGTA,0.437
22,GTACGAGA,0.472
23,AACGATAG,0.404
24,CTGTTTAA,0.0306
25,ATACGGGA,0.382

row,Sequence,PBM E-score
1,AACCGTAT,0.375
2,CAGAATTC,-0.03
3,TCAACGAA,0.249
4,ACTTGTCA,-0.235
5,AATAGCCT,-0.081
6,GGTTTAAC,0.138
7,CCCTACTA,-0.242
8,GTGGGCTA,-0.128
9,AACTATGC,0.051
10,AGTACCAG,-0.134
11,ATGTCTCA,-0.192
12,CACCCTTC,-0.0111
13,ACTTACTG,-0.00843
14,TCCGAAGA,0.0352
15,ATCGTAGC,0.356
16,AACCAAGG,-0.0086
17,CTTGGATA,-0.103
18,CACGTAGA,0.0732
19,AGATACGA,0.454
20,ACTATACG,0.478
21,GAGTGTGA,0.156
22,CATCGTTC,0.416
23,ATTAAACC,-0.0396
24,AACTCGTA,0.455
25,TGCGGCAA,-0.127

row,Sequence,PBM E-score
1,TAGTTGGA,-0.109
2,CGTCGTCC,-0.154
3,CTCGCTCC,0.313
4,AGACGGCC,-0.222
5,AATATCTG,-0.124
6,TACGAGCA,0.465
7,CATTCGCA,0.0275
8,AACGTCGA,0.202
9,AGTCGTCA,-0.167
10,ATCGTAGA,0.337
11,AAATTTAA,0.184
12,AGACCGTA,0.287
13,GAGTACGA,0.375
14,CAACCTCG,0.196
15,AAGGTACC,-0.0716
16,TACGAGTA,0.453
17,AAACGTAT,0.328
18,GACTCGTA,0.436
19,TACCTGCA,-0.0203
20,CAGAATTA,-0.0215
21,AAACCGTC,-0.0199
22,GTATATAA,0.298
23,AACTAGTA,-0.0317
24,CAGATCAC,-0.266
25,CGTAGGGA,-0.0318

row,Sequence,PBM E-score
1,ATCATACC,-0.02
2,GTTTCGGA,0.219
3,ATCGAGAG,0.0513
4,GATACGAC,0.468
5,CACTCAGC,-0.223
6,CCCAAGCG,-0.031
7,CGCCTTAG,-0.169
8,TCGCCGCA,-0.0606
9,AAACGGGA,0.369
10,AAGCCCAC,-0.0729
11,CCGATCTC,-0.136
12,CCAACGAC,0.0191
13,ACGTTTTG,-0.0436
14,CCGTATAC,0.475
15,CCCATACC,0.0537
16,CCGAGGCG,0.129
17,GACGTATC,0.156
18,TGCGAGCA,0.21
19,CATACGCA,0.313
20,GGTCGTAC,0.462
21,AGTCGTTG,0.0644
22,GCCGGGTA,-0.143
23,CACGTTCA,0.092
24,CACGACGC,0.0689
